Screening results (PubChem)
Compounds with a hit are over-represented: about 32% of the library has one in this group of screens.
CYP2C19 activ: activators of human cytochrome P450 2C19. P33261. recombinant CYP2C19, luciferin-H EGE luminescence; active compounds read high; 0 = fully inhibited enzyme, 1 = untreated enzyme. 96,000 tested, under 10 active. activation factor at 5 µM;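 active = activation factor of at least 2 at 5 µM in the primary screen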;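 note: 0 = wells with 2.5 mM tranylcypromine and 1 = vehicle-only wells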
CYP2C19 inh: inhibitors of human CYP2C19; inhibition, % at 5 µM; CYP2C19 Supersomes, luciferin-H EGE luminescence, 30 min; P33261; 96,000 tested, 21% active;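 active = CYP2C19 inhibition above a set limit at 5 µM in the primary screen, cut at about 50% in these data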;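 note: plate controls were negative control wells for no effect and 2.5 mM tranylcypromine positive control for full effect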
CYP2C9 inh: human CYP2C9 inhibition; P11712; CYP2C9 Supersomes, luciferin-H conversion, luminescence; inhibition, % at 5 µM; 96,000 tested, 20% active; AID 777;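 active = blocking of liver enzyme CYP2C9 beyond about 50% at 5 µM, limit read from the data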
Target sequence (P11712 whole entry, looked up): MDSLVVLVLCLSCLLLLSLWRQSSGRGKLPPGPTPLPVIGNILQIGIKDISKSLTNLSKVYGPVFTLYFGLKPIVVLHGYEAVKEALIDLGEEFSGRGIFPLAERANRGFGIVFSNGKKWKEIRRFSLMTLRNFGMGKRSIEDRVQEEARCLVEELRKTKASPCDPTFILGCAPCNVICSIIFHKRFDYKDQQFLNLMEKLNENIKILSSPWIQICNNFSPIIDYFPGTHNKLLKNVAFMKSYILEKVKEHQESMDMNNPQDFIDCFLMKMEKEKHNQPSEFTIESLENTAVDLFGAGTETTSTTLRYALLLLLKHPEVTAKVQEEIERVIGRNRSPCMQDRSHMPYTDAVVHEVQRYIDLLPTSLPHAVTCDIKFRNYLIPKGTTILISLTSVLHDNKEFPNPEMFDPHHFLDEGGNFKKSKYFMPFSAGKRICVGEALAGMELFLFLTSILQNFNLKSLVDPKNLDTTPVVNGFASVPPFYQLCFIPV
PostGolgi ctrl: growth of the yeast control strain, post-Golgi counter-screen; AID 738; 98,000 tested, 5% active; efflux-deficient yeast background strain, growth absorbance A615, 16 h; inhibition, % at 10 µM
CYP2C9 act: CYP2C9 (human) activation; P11712; recombinant CYP2C9, luciferin-H conversion, luminescence; active compounds read high; factor 1 = untreated enzyme, 0 = blocked; activation factor at 5 µM; 96,000 tested, 1.4% active; AID 1024;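 active = activation factor of 2 or more for CYP2C9 at a 5 µM dose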;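 note: 0 = sulfaphenazole-blocked wells and 1 = vehicle-only wells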
PostGolgi yeast: growth inhibition of a yeast mutant, post-Golgi transport screen; post-Golgi transport phenotypic cell assay; 98,000 tested, 0.9% active; inhibition, % at 10 µM;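 note: yeast cells grown in 1536-well plates; yeast grown about 18 h at 30C before absorbance read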
* marks the source's active call; other numbers are inactive results; . = not tested or not shown. Cut-off read from the data, not from the text of the source, unless noted: active = inhibition above about 30%; inactive = the rest.

SMILES | CYP2C19 activ | CYP2C19 inh | CYP2C9 inh | PostGolgi ctrl | CYP2C9 act | PostGolgi yeast
COc1ccccc1N1CCN(Cc2nc(N)nc(Nc3ccccc3)n2)CC1 | 0.7 | 30 | 39 | 2 | 0.6 | -5
Cc1ccc(NC(=O)CCC(=O)OC(C(=O)c2ccc(C)c(C)c2)c2ccccc2)c(C)c1 (stereo not drawn) | 0.8 | 24 | 14 | 3 | 0.9 | 2
CN(Cc1ccccc1)c1nc2c(c(=O)[nH]c(=O)n2C)n1CCOc1ccccc1 | 0.7 | 34 | 54* | 29 | 0.5 | -8
OCC(O)C(O)C(O)C(O)C1NCCS1 (stereo not drawn) | 1.1 | -10 | -5 | -9 | 1 | 2
CCOC(=O)CNC(=O)Cn1cnc2sc(C)c(S(=O)(=O)N3CCC(C)CC3)c2c1=O | . | . | . | -6 | . | 5
O=[N+]([O-])c1ccc(C(=S)N2CCN(Cc3ccccc3)CC2)cc1 | 0.9 | 7 | -9 | 7 | 1.1 | -11
CCOCCCNc1nc2c(c(=O)[nH]c(=O)n2C)n1CCCc1ccccc1 | 0.9 | 14 | 25 | 29 | 0.8 | 8
CNC(=S)N1N=C(c2ccc(C)cc2)CC1c1ccc(Br)cc1 (stereo not drawn) | 0.4 | 55* | 92* | 35* | 0.1 | -9
Cn1c(=O)c(=O)n(C)c2cc(S(=O)(=O)N3CCN(c4cccc(C(F)(F)F)c4)CC3)ccc21 | 1.1 | -11 | -9 | 1 | 1.1 | -5
CCc1ccc(CCC(=O)Nc2ccc(C)c(C)c2)o1 | 0.5 | 51* | 14 | 7 | 0.9 | 18
O=C1C=C(NCCN2CCOCC2)CC(c2ccccc2)C1 (stereo not drawn) | 0.9 | 8 | -2 | 0 | 1 | -7
Cc1ccc(Cl)cc1NC(=O)c1cccc(OC(F)F)c1 | 0.4 | 55* | 31 | 27 | 0.7 | -8
CCCC(c1nnnn1C1CCCC1)N1CCN(C(=O)c2ccco2)CC1 (stereo not drawn) | 0.7 | 31 | 36 | 8 | 0.6 | 5
C=CCn1c(SC2CCOC2=O)nc2sc(CC)cc2c1=O (stereo not drawn) | 1 | 2 | 31 | 9 | 0.7 | 1
Cc1cc(C(=O)Nc2nnc(C(F)(F)F)s2)no1 | 0.8 | 18 | 54* | 17 | 0.5 | 1
Cc1cc(NC(=O)COc2cccc(C)c2C)no1 | 0.8 | 20 | 27 | 6 | 0.7 | -5
CCOC(=O)CC(=O)CSc1nc(-c2ccc3c(c2)OCO3)cc(C(F)(F)F)c1C#N | 0.8 | 24 | 53* | 7 | 0.5 | -5
Nc1nc2ccc(N3CCOCC3)cc2s1 | 0.9 | 11 | 8 | 2 | 0.9 | 0
COC(=O)c1ccc(CN(c2ccccn2)S(=O)(=O)c2ccccc2)cc1 | 0.3 | 70* | 30 | 3 | 0.7 | -4
O=C(CCNS(=O)(=O)c1cccs1)N1CCc2ccccc2C1 | 0.4 | 59* | 3 | 2 | 1 | 4
Cc1sc2nc(SCC(=O)NCc3ccco3)[nH]c(=O)c2c1C | 1.2 | -17 | 33 | -1 | 0.7 | -7
COc1ccc(NC(=O)C2CC(=O)NC3=C2C(=O)CC(C)(C)C3)cc1 (stereo not drawn) | 1.1 | -7 | -6 | 3 | 1.1 | -8
CCCNS(=O)(=O)c1ccc(OC)c(Cl)c1Cl | 0.5 | 53* | 10 | 4 | 0.9 | 10
CC(=O)OC(C(=O)NC1CCCCC1)c1ccncc1 (stereo not drawn) | . | . | . | 3 | . | -7
Cn1c(C(C#N)C(=O)c2sc3ccccc3c2Cl)nc2ccccc21 (stereo not drawn) | 0.8 | 22 | 71* | 79* | 0.3 | 4
SMILES | CYP2C19 activ | CYP2C19 inh | CYP2C9 inh | PostGolgi ctrl | CYP2C9 act | PostGolgi yeast
CCOC(=O)c1ccc(NC(=O)c2nn(C)cc2Br)cc1 | 0.9 | 12 | -26 | 35* | 1.3 | 1
O=S(=O)(/N=C(/Nc1ccccc1F)c1ccccc1)c1ccccc1 | 0.4 | 63* | 41 | -1 | 0.6 | 4
Cc1ccccc1CN(c1ccc(C(=O)Nc2ccccc2C(=O)NCc2ccco2)cc1)S(C)(=O)=O | 0 | 99* | 83* | 3 | 0.2 | -6
CCCOc1nnnn1-c1ccccc1 | 0.6 | 38 | 2 | -4 | 1 | -4
COc1cc(OC)c(C(=O)Nc2cccc(C(C)=O)c2)cc1OC | 0.7 | 33 | 59* | 7 | 0.4 | 2
O=C(c1ccncc1)N(Cc1cc2ccccc2[nH]c1=O)C1CCCCC1 | 0.1 | 90* | 74* | 9 | 0.3 | 2
CC(/C=C/c1ccco1)=N/NC(=O)Cc1cccs1 | 1 | 2 | 12 | 6 | 0.9 | 5
